Sampled rows, rich in hits. Any-hit rate of the full collection: about 2.4%.
D2 ag-1 – D2 dopamine receptor (human) agonism; P14416; HEK293 T-REx D2 cells, calcium flux agonist mode; hit rate 0.53% among 340,000; activation, % at 2 µM;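 active = activation over 3 SD above normal in the single-dose calcium agonist read, cut at about 30% in these data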; also: 0% is about no effect
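In this primary screen, compounds producing a positive calcium signal within 180 s of addition to tetracycline-induced, force-coupled HEK293 Trex D2 cells are flagged; cells are dye-loaded with a no-wash calcium kit beforehand.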
D2 antag – antagonists of human D2 dopamine receptor; P14416; HEK293 TREx D2 cells, calcium flux, dopamine EC80; inhibition, % at 10 µM; hit rate 2% among 340,000; AID 485344; in the data active = inhibition above about 30%; inactive = below that, where a call was filed; also: 0% is about no effect
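HEK293 T-REx D2 cells, tet-induced, calcium dye no-wash. Cpd pintool add, 180 s kinetic, then EC80 DA, 180 s kinetic. Ca flux read.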
D2 PAM-1 – potentiates the human D2 dopamine receptor allosterically | P14416 | DiscoveRx D2 beta-arrestin cells, luminescence, 90 min; 100% = 57 uM dopamine signal | potentiation, % (concentration not given with the values) | hit rate 0.23% among 360,000 | AID 624464; in the data active = potentiation above about 50%; inconclusive = mostly about 30% to 49%
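PathHunter beta-arrestin assay in DiscoveRx D2 cells. Compounds were added with an EC20 of dopamine (50 nM final) for 90 min at 37 deg C. Luminescence was read 1 h after detection reagent, with 57 uM dopamine as the EC100 control.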
D2 ag-2 – human D2 receptor agonism in beta-arrestin assay. hit rate 0.084% among 360,000. P14416. DiscoveRx PathHunter D2 beta-arrestin, luminescence, 90 min; 100% = 57 uM dopamine signal. activation, % (test concentration not listed); in the data active = activation above about 40%; inconclusive = between about 15% and that limit
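DiscoveRx PathHunter D2 beta-arrestin cells (2,100/well) attached overnight, then compound-stimulated 90 min at 37 C in HBSS/10 mM HEPES/0.1% Tween-20 buffer; beta-galactosidase complementation read by luminescence after 1 h at ambient temperature. Dopamine 57 uM final (EC100) as control.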
D2 PAM-2 – positive allosteric modulators of human D2 dopamine receptor; P14416; HEK293 T-REx D2, calcium flux, EC20 dopamine potentiation; potentiation, % at 10 µM; hit rate 0.34% among 340,000; AID 485347;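 active = potentiation over 3 SD above the plate norm, cut at about 30% in these data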; also: 0% is about no effect
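Tetracycline-induced HEK293 T-REx cells force-coupled to calcium signalling expressed D2; compounds were pin-added after a 10 s baseline, read kinetically 180 s, then an EC20 dopamine challenge followed with a further 180 s calcium read.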
D3 arrestin ag – D3 receptor agonism confirmed, beta-arrestin readout | shares compounds with D2 ag-1 | DiscoveRx D3 beta-arrestin cells, luminescence, 90 min | Potency, µM (titrated, usually from 76.9 µM), inactives show top-dose activation, actives largely listed as activators | hit rate 4% among 2,300 | AID 720506;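 also: potency is read from the fitted curve at half-maximal effect; 100% = dopamine control response; nearly all actives have a fitted effect of over 70% in size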
Target sequence (P35462 whole entry, looked up): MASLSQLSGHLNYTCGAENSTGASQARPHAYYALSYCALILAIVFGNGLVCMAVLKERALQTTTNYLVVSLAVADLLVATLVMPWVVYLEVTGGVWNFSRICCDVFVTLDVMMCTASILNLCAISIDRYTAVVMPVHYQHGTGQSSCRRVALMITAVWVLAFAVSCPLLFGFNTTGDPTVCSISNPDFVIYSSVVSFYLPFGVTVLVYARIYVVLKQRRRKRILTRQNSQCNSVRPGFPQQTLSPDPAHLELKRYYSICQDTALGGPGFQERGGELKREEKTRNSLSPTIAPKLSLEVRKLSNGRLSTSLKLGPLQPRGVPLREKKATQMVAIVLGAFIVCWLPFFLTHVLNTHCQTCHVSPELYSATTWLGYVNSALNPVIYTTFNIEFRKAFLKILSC
D2 ag-3 – counter-screen for D3 agonists: human D2 dopamine receptor agonism; shares compounds with D2 ag-1; hit rate 5.9% among 2,300; Potency, µM (doses to about 76.9 µM), for the others: top-dose activation, usual class: activators; AID 720507; DiscoveRx PathHunter D2 beta-arrestin, luminescence, 90 min; response scale: percent relative to full dopamine signal; also: potency is read from the fitted curve at half-maximal effect; % of control where 0% means no effect; nearly all actives have a fitted effect of over 70% in size
* = called active by the depositor; u = inconclusive; x = no result given. Unless noted, calls follow the shape of the dose curve; as a rule, active = well fitted activation curve with a large enough effect; inconclusive = small, poorly fitted or top-dose-only effect; inactive = flat fitted curve, though single readings scatter.

SMILES | D2 ag-1 | D2 antag | D2 PAM-1 | D2 ag-2 | D2 PAM-2 | D3 arrestin ag | D2 ag-3
CCOc1ccc(CCNC(=O)Cn2ncc3c(=O)oc4ccc(C)cc4c32)cc1 | 0.0 | x | x | x | -4.5 | x | x
Cn1c(CNC(=O)CSc2n[nH]c(-c3ccccc3Cl)n2)nc2ccccc21 | x | x | x | x | 5.0 | x | x
CN(C)c1ccc(C(=O)N=c2sccn2C)cc1[N+](=O)[O-] | -0.6 | -6.5 | 2.0 | -1.9 | 1.1 | x | x
CCc1ccc(S(=O)(=O)N2CCN(c3ccc(Cl)c(Cl)c3)CC2)cc1 | -1.3 | x | x | x | 8.0 | x | x
c1ccc(N2CCN(Cc3cnc(N4CCOCC4)s3)CC2)cc1 | 63.0* | 38.3* | -13.5 | -10.0 | -40.0 | 7.4% | u
CC1(C)CC(=O)C=C(c2ccc3ccccc3c2)C1 | x | x | -8.2 | -0.1 | 3.6 | -1.9% | 3.5%
COc1ccc(NC(=O)C(=O)NCCN2CCN(C(=O)c3ccco3)CC2)cc1 | 39.3* | 22.4 | 20.2 | 13.8 | -12.9 | 5.01µM* | 22.8%
CCOc1ccc(NC(=S)NC(=O)c2c(Br)cnn2C)c([N+](=O)[O-])c1 | 47.8* | 4.5 | -5.5 | -4.9 | -15.8 | -5.1% | 1.4%
O=C(Cc1nc2ccccc2[nH]1)c1ccc([N+](=O)[O-])cc1 | -0.5 | 0.5 | -3.8 | 4.1 | -5.0 | x | x
COc1ccc(/C=N/NC(=O)c2cc(-c3ccccc3OC)nc3ccccc23)cc1COC(C)=O | -1.3 | 2.1 | -33.0 | -1.9 | 1.0 | x | x
NC(=O)c1ccccc1NC(=O)COc1ccc2c(c1)OCO2 | -1.5 | -0.5 | 3.3 | 13.2 | 12.7 | x | x
CCC(C)c1ccc(OCC(=O)Nc2cccc(C(=O)Nc3ccc(C(=O)O)cc3)c2)cc1 (stereo not drawn) | 64.0* | 4.8 | -11.7 | 2.8 | -25.6 | 21.6% | 0.7%
COc1ccccc1CNC(=O)CN1C(=O)c2cccnc2Oc2ccccc21 | 0.1 | x | x | x | -2.6 | x | x
CCCCN1CCc2c(c3ccccc3n2Cc2ccccc2)C1 | 0.6 | -4.7 | -23.3 | -0.7 | -25.2 | x | x
COc1cccc(-n2cc(CN(C)Cc3nc(Cc4cccc(F)c4)no3)cn2)c1 | 15.5 | -2.6 | -2.7 | 6.5 | -3.1 | 4.0% | 1.1%
COc1cccc(OC)c1OCC(O)CN1CCN(c2ccccc2)CC1 (stereo not drawn) | 78.1* | 115.3* | -30.8 | u | -23.8 | u | u
Cc1ccc(COC(=O)c2cccc(S(=O)(=O)N3CCCCC3)c2)cc1 | -1.4 | -14.9 | -20.1 | -7.1 | 13.4 | x | x
CCC(=O)OCc1cnc(C)c2oc(=O)c(C(=O)Nc3ccc(CC)cc3)cc12 | -0.9 | x | x | x | x | x | x
O=C(CCCCCNC(=O)c1ccccc1Br)N=Nc1c(O)[nH]c2ccccc12 | 28.4 | 5.0 | -7.1 | 5.9 | 6.9 | -2.1% | 5.4%
COc1ccc(C(CCN2CCN(c3ccccc3)CC2)c2c(OC)cc(OC)c3c(-c4ccccc4)cc(=O)oc23)cc1 (stereo not drawn) | 69.0* | 79.4* | -11.0 | 8.5 | -9.2 | u | u
Cc1ccc(C(C)C)cc1S(=O)(=O)NCc1ccccn1 | x | x | 6.0 | -2.1 | 1.2 | -3.3% | 0.0%
CCc1ccc(NC(=O)C2CCN(S(=O)(=O)c3ccc4c(c3)NC(=O)CO4)CC2)cc1 | -1.5 | 9.8 | -17.4 | 1.2 | 3.7 | x | x
CCOC(=O)C1CCN(Cc2cccc(OCc3ccccc3)c2)CC1 | 73.9* | 86.2* | 22.2 | 48.4* | -20.8 | 14.4% | u
Oc1ccccc1N1CCN(c2ncnc3scc(-c4ccc(F)cc4)c23)CC1 | x | x | 1.7 | 1.7 | x | x | x
O=C(CSc1nnc(-c2cccc(Br)c2)o1)N1CCOCC1 | 0.4 | 12.7 | 5.4 | -0.9 | 2.0 | -4.4% | 3.1%
